Values joined by “and” are separate entries in the source; they are usually repeats but may differ in a detail not shown here. Equal entries are not always repeated. Inconclusive results are not listed. Some compounds were tested as several samples or in several runs, with calls that do not always agree. Active and inactive are the calls of the source. Rule for the calls, unless noted: active = hit-call score of the fitted dose curve at least 0.9, where 1 is the maximum; inactive = score below 0.9.
Columns and labels:
[1] = molecular target: Retinoic acid receptor RXR-alpha (Homo sapiens) (UniProt P19793); assay: ATG_RXRa_TRANS: Attagene TRANS-FACTORIAL HepG2 Assay for human Retinoid X Receptor alpha (RXRa) (AID 2283012; active = hit-call score of the fitted dose curve at least 0.9, where 1 is the maximum)
Method in brief: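 Read-out: fluorescent reporter-transcript fragments quantified by capillary electrophoresis after RT-PCR. Transiently transfected HepG2 cells carrying GAL4-UAS reporters and NR-GAL4 chimeras were exposed to chemical for 24 h; activity scored as increase over DMSO.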

[2] = molecular target: human Retinoid X Receptor beta (RXRb), RXRB (gene 6257) (UniProt P28702); assay: ATG_RXRb_TRANS: Attagene TRANS-FACTORIAL HepG2 Assay for human Retinoid X Receptor beta (RXRb) (AID 2283013; active = hit-call score of the fitted dose curve at least 0.9, where 1 is the maximum)
Method in brief: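 Read-out: reporter mRNA induction via RT-PCR plus capillary electrophoresis fluorescence, analysed as signal increase relative to DMSO. Cells were human HepG2, transiently transfected with GAL4-UAS reporter constructs and chimeric receptor-Gal4 fusions, dosed for 24 h.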

[3] = molecular target: human Vitamin D Receptor (VDR), VDR (gene 7421) (UniProt P11473); assay: ATG_VDR_TRANS: Attagene TRANS-FACTORIAL HepG2 Assay for human Vitamin D Receptor (VDR) (AID 2283022; active = hit-call score of the fitted dose curve at least 0.9, where 1 is the maximum)
Method in brief: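 HepG2 cells were transiently transfected with multiple GAL4-UAS reporter units, so signal reflects exogenous chimeric receptor-Gal4 activity. After 24 h compound exposure, reporter mRNA was measured by RT-PCR, fluorescent labelling and capillary electrophoresis, fitted for gain of signal versus DMSO.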

[4] = molecular target: human Thyroid Receptor alpha (THRa1), THRA (gene 7067) (UniProt P10827); assay: ATG_THRa1_TRANS: Attagene TRANS-FACTORIAL HepG2 Assay for human Thyroid Receptor alpha (THRa1) (AID 2283014; active = hit-call score of the fitted dose curve at least 0.9, where 1 is the maximum)
Method in brief: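 HepG2 cells transiently transfected with multiplexed GAL4-UAS reporter units for exogenous chimeric THRa1-Gal4; reporter mRNA measured 24 h after dosing by RT-PCR, 6-FAM labelling, HpaI digestion and capillary electrophoresis. Gain-of-signal fitted versus DMSO baseline.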

[5] = read-out: E-selectin (Homo sapiens) (UniProt P16581); assay: BSK_3C_Eselectin: BioMAP Diversity Plus: 3C Assay for Eselectin Biomarker Activity (AID 2283015); conditions: primary human endothelial cells (HUVEC); actives raise or lower the signal
Method in brief: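 Primary human umbilical vein endothelial cells (3C system) were dosed with chemical and cell-surface E-selectin measured by ELISA 24 h later. Bidirectional curve fitting used DMSO as negative control and baseline.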

[6] = read-out: Interleukin-1 alpha (IL1a), IL1A (gene 3552); assay: BSK_BE3C_IL1a: BioMAP Diversity Plus: BE3C Assay for Interleukin-1 alpha (IL1a) Biomarker Activity (AID 2283016); conditions: primary human bronchial epithelial cells; actives raise or lower the signal
Method in brief: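 ELISA read-out of IL-1a from human lung bronchial epithelial primary cells, 24 h post-dose. Gain or loss of signal fitted relative to DMSO negative control.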

[7] = read-out: Monocyte Chemoattractant Protein-1 (MCP1), CCL2 (gene 6347); assay: BSK_3C_MCP1: BioMAP Diversity Plus: 3C Assay for Monocyte Chemoattractant Protein-1 (MCP1) Biomarker Activity (AID 2283017); conditions: primary human endothelial cells (HUVEC); actives raise or lower the signal
Method in brief: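 Primary human umbilical vein endothelial cells (3C system) were exposed to test chemical for 24 h, after which MCP-1 was quantified by ELISA. Activity was fitted bidirectionally against DMSO as negative control and baseline.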

[8] = read-out: Monocyte Chemoattractant Protein-1 (MCP1), CCL2 (gene 6347); assay: BSK_4H_MCP1: BioMAP Diversity Plus: 4H Assay for Monocyte Chemoattractant Protein-1 (MCP1) Biomarker Activity (AID 2283018); conditions: primary human endothelial cells (HUVEC); actives raise or lower the signal
Method in brief: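 HUVEC primary cells, 24 h post-dose, MCP-1 by ELISA. Gain or loss of signal fitted bidirectionally vs DMSO baseline. Cytotoxicity: SRB stain (0.1% after 10% TCA fixation), read 560 nm, parallel cultures.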

[9] = read-out: Human Leukocyte Antigen - DR isotype (HLADR), HLA-DRA (gene 3122); assay: BSK_3C_HLADR: BioMAP Diversity Plus: 3C Assay for Human Leukocyte Antigen - DR isotype (HLADR) Biomarker Activity (AID 2283019); conditions: primary human endothelial cells (HUVEC); actives raise or lower the signal
Method in brief: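 Primary human umbilical vein endothelial cells (3C system) were dosed with compound and cell-surface HLA-DR was quantified by ELISA at 24 h. Activity was fitted bidirectionally against DMSO as negative control and baseline.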

[10] = read-out: Interleukin-8 (IL8), CXCL8 (gene 3576); assay: BSK_3C_IL8: BioMAP Diversity Plus: 3C Assay for Interleukin-8 (IL8) Biomarker Activity (AID 2283020); conditions: primary human endothelial cells (HUVEC); actives raise or lower the signal
Method in brief: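 HUVEC, 3C stimulation; 24 h compound exposure; IL-8 read by ELISA; gain or loss of signal fitted relative to DMSO control.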

[11] = read-out: Monokine induced gamma interferon (MIG), CXCL9 (gene 4283); assay: BSK_3C_MIG: BioMAP Diversity Plus: 3C Assay for Monokine induced gamma interferon (MIG) Biomarker Activity (AID 2283021); conditions: primary human endothelial cells (HUVEC); actives raise or lower the signal
Method in brief: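 HUVEC, 3C system; 24 h chemical exposure; MIG by ELISA; bidirectional fit vs DMSO baseline.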

[12] = read-out: Matrix Metallopeptidase 1 (MMP1), MMP1 (gene 4312); assay: BSK_BE3C_MMP1: BioMAP Diversity Plus: BE3C Assay for Matrix Metallopeptidase 1 (MMP1) Biomarker Activity (AID 2283024); conditions: primary human bronchial epithelial cells; actives raise or lower the signal
Method in brief: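 ELISA read-out of MMP1 in human lung bronchial epithelial primary cultures, 24 h post-dose; bidirectional curve fit vs DMSO baseline, gain or loss of signal scored.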

[13] = BSK_3C_Vis: BioMAP Diversity Plus: 3C Assay for Morphology Visualization (AID 2283025); conditions: primary human endothelial cells (HUVEC);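 note: fitted both ways so gain or loss versus DMSO counts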;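 for AC50: light microscopy image of cell morphology used as background control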
Method in brief: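 HUVEC, 3C system; light microscopy of morphology at 24 h post-dose. Bidirectional fit vs DMSO baseline. Secondary readout, background-control function.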

[14] = read-out: Pselectin, SELP (gene 6403); assay: BSK_4H_Pselectin: BioMAP Diversity Plus: 4H Assay for Pselectin Biomarker Activity (AID 2283026); conditions: primary human endothelial cells (HUVEC); actives raise or lower the signal
Method in brief: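 HUVEC, 24 h chemical exposure; P-selectin read by ELISA. Bidirectional curve fit vs DMSO baseline; gain or loss of signal scored.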

[15] = BSK_4H_SRB: Viability Assessment in the BioMAP Diversity Plus: 4H Assay (AID 2283027); conditions: primary human endothelial cells (HUVEC);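 note: cells exposed to compound for 24 h before staining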;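 for AC50: curves fitted both ways versus DMSO so AC50 may be loss or gain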
Method in brief: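 HUVEC, 24 h post-dose; 10% TCA fix, 0.1% SRB stain, A560 nm. Total protein = overt cytotoxicity, parallel to biomarker read. Bidirectional fit vs DMSO baseline.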

[16] = BSK_BE3C_SRB: Viability Assessment in the BioMAP Diversity Plus: BE3C Assay (AID 2283028); conditions: primary human bronchial epithelial cells;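 for AC50: fitted both ways so AC50 may mark signal gain or loss versus DMSO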
Method in brief: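 Human primary bronchial epithelial cells were exposed to test chemicals for 24 h. Total protein in parallel cultures was then measured by staining with 0.1% sulforhodamine B after 10% TCA fixation, with absorbance read at 560 nm. Activity was fitted bidirectionally against DMSO.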

[17] = read-out: Thrombomodulin, THBD (gene 7056); assay: BSK_3C_Thrombomodulin: BioMAP Diversity Plus: 3C Assay for Thrombomodulin Biomarker Activity (AID 2283029); conditions: primary human endothelial cells (HUVEC); actives raise or lower the signal
Method in brief: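 HUVEC, 3C conditions; compound 24 h; thrombomodulin by ELISA; bidirectional curve fit vs DMSO baseline; parallel SRB total-protein staining for cytotoxicity.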

[18] = read-out: Urokinase-type plasminogen activator receptor (uPAR), PLAUR (gene 5329); assay: BSK_4H_uPAR: BioMAP Diversity Plus: 4H Assay for Urokinase-type plasminogen activator receptor (uPAR) Biomarker Activity (AID 2283030); conditions: primary human endothelial cells (HUVEC); actives raise or lower the signal
Method in brief: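 Primary human umbilical vein endothelial cells were exposed to chemical for 24 h before cell-surface uPAR was quantified by ELISA. Activity was fitted bidirectionally against the DMSO negative control baseline.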

Measured: AC50

E-selectin (Homo sapiens), sequence (P16581 whole entry, looked up): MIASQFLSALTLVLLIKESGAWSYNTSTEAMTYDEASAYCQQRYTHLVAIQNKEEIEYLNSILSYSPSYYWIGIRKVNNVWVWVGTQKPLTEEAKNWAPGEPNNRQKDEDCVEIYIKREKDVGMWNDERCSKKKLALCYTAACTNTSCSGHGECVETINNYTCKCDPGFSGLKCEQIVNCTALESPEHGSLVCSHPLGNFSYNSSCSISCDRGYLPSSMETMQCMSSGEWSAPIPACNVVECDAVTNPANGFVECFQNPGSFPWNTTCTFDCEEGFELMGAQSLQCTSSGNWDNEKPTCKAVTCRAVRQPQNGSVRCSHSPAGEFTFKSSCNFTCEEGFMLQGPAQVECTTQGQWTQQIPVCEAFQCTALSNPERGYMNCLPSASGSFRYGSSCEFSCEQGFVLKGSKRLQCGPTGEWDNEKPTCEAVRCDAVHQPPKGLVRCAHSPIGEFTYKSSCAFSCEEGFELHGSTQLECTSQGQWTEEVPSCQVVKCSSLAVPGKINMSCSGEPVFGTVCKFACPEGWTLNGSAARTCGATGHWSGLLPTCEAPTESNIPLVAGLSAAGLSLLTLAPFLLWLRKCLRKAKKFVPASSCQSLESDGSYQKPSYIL
human Vitamin D Receptor (VDR), VDR (gene 7421), sequence (P11473 whole entry, looked up, the tested form may be a part): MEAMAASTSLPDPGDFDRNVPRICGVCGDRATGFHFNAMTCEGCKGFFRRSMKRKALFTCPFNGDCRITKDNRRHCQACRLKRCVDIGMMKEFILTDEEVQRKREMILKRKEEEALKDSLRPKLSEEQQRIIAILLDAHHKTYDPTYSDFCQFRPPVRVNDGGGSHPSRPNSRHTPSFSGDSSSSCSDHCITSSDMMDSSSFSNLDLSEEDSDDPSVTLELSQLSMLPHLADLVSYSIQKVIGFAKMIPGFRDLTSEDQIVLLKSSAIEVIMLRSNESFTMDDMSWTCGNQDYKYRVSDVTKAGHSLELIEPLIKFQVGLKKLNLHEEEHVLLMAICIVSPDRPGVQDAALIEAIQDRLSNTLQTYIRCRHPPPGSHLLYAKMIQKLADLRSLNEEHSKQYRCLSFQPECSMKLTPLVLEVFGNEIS
Retinoic acid receptor RXR-alpha (Homo sapiens), sequence (P19793 whole entry, looked up, the tested form may be a part): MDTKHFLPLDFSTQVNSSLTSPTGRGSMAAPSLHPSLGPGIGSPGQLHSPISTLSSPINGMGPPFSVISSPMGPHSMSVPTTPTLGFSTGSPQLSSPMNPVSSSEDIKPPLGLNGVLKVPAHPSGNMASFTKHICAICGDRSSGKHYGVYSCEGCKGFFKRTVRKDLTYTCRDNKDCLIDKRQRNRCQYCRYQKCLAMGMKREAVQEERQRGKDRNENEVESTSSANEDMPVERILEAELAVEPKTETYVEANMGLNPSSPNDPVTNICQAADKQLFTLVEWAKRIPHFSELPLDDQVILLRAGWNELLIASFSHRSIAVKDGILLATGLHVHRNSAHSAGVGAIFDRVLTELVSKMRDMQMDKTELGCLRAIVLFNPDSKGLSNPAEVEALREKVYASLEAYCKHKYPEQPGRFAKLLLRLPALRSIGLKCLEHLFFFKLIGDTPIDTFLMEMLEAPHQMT
human Thyroid Receptor alpha (THRa1), THRA (gene 7067), sequence (P10827 whole entry, looked up, the tested form may be a part): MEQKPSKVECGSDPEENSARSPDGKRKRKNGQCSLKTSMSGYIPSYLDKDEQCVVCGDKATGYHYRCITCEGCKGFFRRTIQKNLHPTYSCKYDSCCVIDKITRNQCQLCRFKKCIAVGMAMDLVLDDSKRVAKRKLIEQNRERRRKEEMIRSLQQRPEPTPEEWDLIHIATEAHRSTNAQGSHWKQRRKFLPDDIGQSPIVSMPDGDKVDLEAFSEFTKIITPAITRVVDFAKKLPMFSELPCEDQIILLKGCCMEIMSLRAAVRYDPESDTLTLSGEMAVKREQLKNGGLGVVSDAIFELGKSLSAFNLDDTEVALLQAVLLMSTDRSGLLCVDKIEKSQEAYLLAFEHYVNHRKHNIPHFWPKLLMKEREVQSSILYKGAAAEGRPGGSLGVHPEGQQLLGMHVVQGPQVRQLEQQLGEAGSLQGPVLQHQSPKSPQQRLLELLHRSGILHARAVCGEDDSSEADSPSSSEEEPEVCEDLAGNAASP
human Retinoid X Receptor beta (RXRb), RXRB (gene 6257), sequence (P28702 whole entry, looked up, the tested form may be a part): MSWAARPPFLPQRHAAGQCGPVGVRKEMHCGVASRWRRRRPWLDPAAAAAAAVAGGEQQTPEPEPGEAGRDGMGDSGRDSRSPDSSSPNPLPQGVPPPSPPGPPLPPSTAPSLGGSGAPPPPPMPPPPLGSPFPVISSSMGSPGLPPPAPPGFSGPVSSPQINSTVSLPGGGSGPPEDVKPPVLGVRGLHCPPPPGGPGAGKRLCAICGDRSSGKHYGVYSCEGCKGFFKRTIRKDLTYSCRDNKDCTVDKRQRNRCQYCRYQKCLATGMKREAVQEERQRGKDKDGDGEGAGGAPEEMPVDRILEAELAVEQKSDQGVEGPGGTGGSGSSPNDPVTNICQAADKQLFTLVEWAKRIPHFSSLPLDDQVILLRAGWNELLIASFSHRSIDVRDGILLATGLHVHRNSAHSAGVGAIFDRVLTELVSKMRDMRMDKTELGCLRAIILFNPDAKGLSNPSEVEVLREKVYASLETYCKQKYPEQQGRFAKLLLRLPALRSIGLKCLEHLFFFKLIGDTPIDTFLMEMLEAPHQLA

C1CCOC1
inactive: [1] | [2] | [3]

COc1cc([C@@H]2c3cc4c(cc3[C@@H](O[C@@H]3O[C@@H]5CO[C@@H](C)O[C@H]5[C@H](O)[C@H]3O)[C@H]3COC(=O)[C@H]23)OCO4)cc(OC)c1O
inactive: [1] | [2] | [4] | [3]

c1ccc2cc(Nc3ccc(Nc4ccc5ccccc5c4)cc3)ccc2c1
active: [6] 147 nM | [13] 8.8 µM
not listed: [2] | [3]
inactive: all other assays above

CC(C)NCC(O)COc1ccc(CC(N)=O)cc1 (stereo not given)
inactive: [1] | [2] | [3]

CC1(C)CCC[C@]2(C)[C@H]3CCO[C@]3(C)CC[C@@H]12
active: [5] 36.9 µM and 34.3 µM | [6] 28.7 µM and 29.6 µM | [7] 26.4 µM and 34.5 µM | [9] 33.8 µM and 34.7 µM | [10] 31.5 µM and 35.4 µM | [14] 33.4 µM | [15] 32.1 µM and 33.9 µM | [16] 30 µM | [17] 14.6 µM and 17.3 µM | [18] 34.2 µM
inactive: [1] | [2] | [8] | [3] | [12] | [14] | [16] | [18]

CSc1c(Cl)c(Cl)c(Cl)c(Cl)c1Cl
inactive: [3]
active: [1] 27.3 µM | [2] 2.96 µM

CCc1ncc(C)[nH]1
inactive: [1] | [4]

ClC(c1ccccc1)(c1ccccc1)c1ccccc1
inactive: [1] | [2] | [3]

Cc1ccc2c(c1)C(=O)OC2=O
inactive: [1] | [2] | [3]

CC(C=O)Cc1ccc(C(C)(C)C)cc1 (stereo not given)
active: [5] 30.8 µM | [7] 30.6 µM | [8] 20 µM | [9] 30.3 µM | [13] 37.8 µM | [14] 31.1 µM | [15] 30.1 µM | [18] 29.7 µM
inactive: [1] | [2] | [6] | [10] | [3] | [12] | [16] | [17]

COc1cc(Cl)c(OC)cc1N
not listed: [4] | [11]
inactive: all other assays above

CC[N+](C)(CC)CC
inactive: [1] | [4]

CCCCSCCCC
inactive: [1] | [4]

CCCCCCC(C)Nc1ccc(Nc2ccccc2)cc1 (stereo not given)
inactive: [3]
active: [1] 34.4 µM | [2] 30.2 µM | [4] 27.1 µM

C=C(CC(=O)O)C(=O)O
inactive: [1] | [2] | [3]

Cc1ccc(S(N)(=O)=O)cc1
inactive: [1] | [4]

CCCCCCCCCC(C)C=O (stereo not given)
inactive: [1] | [2] | [3]

Cc1ncc[nH]1
inactive: [1] | [4]

N[C@@H](Cc1cc(I)c(Oc2cc(I)c(O)c(I)c2)c(I)c1)C(=O)O
inactive: [1] | [3]
active: [2] 69 µM

CC(=O)c1c(C)c([N+](=O)[O-])c(C(C)(C)C)c([N+](=O)[O-])c1C
active: [1] 6.93 µM | [2] 1 µM
not listed: [3] | [4] | [11]
inactive: all other assays above

CCOc1ccccc1O
inactive: [1] | [4]

CC1CC(O)CC(C)(C)C1 (stereo not given)
inactive: [1] | [4]

CCCCCCCC(=O)OCC(O)CO (stereo not given)
inactive: [1] | [4]

CC(=O)CC(=O)Nc1ccccc1
inactive: [1] | [4]

OCc1cccc(Oc2ccccc2)c1
inactive: [1] | [4] | [3]
active: [2] 100 µM
